# Results as given in publication PMC7862700, “An all-to-all approach to the identification of sequence-specific readers for epigenetic DNA modifications on cytosine”.
# What was measured:
# Test in all cases: DAPPL (digital affinity profiling via proximity ligation, sequencing); 10 mM Tris-HCl pH 7.5, 50 mM NaCl, 1 mM DTT, 4% glycerol, room temperature, 30 min; GST-TFs on glutathione beads, 16-mer random dsDNA library, 0.1% formaldehyde crosslink after washing; high values mean tight binding
# FLI1 = biological target: T1, FLI1 (Homo sapiens, UniProt Q01543 1-452); details: protein: recombinant; tags: N-terminal GST; dsDNA, one strand shown
# T1 sequence: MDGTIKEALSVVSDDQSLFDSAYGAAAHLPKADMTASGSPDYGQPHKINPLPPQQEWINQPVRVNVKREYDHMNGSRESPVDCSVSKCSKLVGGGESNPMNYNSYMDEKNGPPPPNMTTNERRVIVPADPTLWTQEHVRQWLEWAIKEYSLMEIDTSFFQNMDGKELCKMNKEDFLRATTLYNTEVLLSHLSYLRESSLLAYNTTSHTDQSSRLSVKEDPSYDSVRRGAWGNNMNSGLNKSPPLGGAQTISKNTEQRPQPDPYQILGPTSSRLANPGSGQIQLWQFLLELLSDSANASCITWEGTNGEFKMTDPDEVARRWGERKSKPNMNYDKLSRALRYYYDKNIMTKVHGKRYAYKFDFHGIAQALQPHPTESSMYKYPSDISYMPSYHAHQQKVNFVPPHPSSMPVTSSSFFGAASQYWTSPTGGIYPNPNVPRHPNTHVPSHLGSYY
# Procedure, shortened: (§1)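 Beads coated with glutathione captured GST-fused human transcription factors that had been expressed in yeast, and the factors were then given DNA barcodes and pooled with a tag-only sample. The pools were incubated with 200 nmole of a random double-stranded 16-mer DNA library in Tris/NaCl/DTT/glycerol buffer for 30 min at room temperature, washed, crosslinked with 0.1% formaldehyde and proximity-ligated with BsaI/T4 ligase at 37 °C for 1 h. PCR amplification and Illumina NextSeq500 sequencing came last. Binding signal is each hexamer's read frequency for a factor divided by its frequency for the tag-only sample.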
# ELK1 = biological target: T2, ELK1 (Homo sapiens, UniProt P19419 1-428); details: protein: recombinant; tags: N-terminal GST; dsDNA, one strand shown
# T2 sequence: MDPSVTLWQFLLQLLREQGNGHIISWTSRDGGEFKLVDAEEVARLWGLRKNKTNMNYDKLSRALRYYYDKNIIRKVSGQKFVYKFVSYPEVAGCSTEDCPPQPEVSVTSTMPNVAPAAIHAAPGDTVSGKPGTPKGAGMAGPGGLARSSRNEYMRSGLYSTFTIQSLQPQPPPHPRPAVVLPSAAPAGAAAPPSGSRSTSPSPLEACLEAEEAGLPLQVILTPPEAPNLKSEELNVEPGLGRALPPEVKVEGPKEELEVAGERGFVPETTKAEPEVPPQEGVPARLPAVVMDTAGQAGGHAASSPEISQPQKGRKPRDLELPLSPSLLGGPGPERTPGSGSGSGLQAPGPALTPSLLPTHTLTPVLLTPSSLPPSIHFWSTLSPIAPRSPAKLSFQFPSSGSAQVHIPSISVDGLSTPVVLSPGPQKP
# Procedure, shortened: as §1
# GABPA = biological target: T3, GABPA (Homo sapiens, UniProt Q06546 1-454); details: protein: recombinant; tags: N-terminal GST; dsDNA, one strand shown
# T3 sequence: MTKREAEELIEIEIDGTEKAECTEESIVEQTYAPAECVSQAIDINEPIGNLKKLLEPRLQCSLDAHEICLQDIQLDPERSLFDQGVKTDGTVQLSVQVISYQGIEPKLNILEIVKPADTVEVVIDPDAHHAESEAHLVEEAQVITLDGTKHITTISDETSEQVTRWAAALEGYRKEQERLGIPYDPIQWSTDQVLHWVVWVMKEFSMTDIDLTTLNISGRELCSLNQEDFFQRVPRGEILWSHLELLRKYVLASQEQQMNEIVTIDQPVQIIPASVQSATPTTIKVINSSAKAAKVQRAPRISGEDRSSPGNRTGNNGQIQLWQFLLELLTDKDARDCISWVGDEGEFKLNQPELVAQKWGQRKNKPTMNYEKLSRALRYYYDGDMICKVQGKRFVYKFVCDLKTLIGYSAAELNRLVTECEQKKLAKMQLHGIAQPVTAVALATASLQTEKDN
# Procedure, shortened: as §1
# ERG = biological target: T4, ERG (Homo sapiens, UniProt P11308 1-479); details: protein: recombinant; tags: N-terminal GST; dsDNA, one strand shown
# T4 sequence: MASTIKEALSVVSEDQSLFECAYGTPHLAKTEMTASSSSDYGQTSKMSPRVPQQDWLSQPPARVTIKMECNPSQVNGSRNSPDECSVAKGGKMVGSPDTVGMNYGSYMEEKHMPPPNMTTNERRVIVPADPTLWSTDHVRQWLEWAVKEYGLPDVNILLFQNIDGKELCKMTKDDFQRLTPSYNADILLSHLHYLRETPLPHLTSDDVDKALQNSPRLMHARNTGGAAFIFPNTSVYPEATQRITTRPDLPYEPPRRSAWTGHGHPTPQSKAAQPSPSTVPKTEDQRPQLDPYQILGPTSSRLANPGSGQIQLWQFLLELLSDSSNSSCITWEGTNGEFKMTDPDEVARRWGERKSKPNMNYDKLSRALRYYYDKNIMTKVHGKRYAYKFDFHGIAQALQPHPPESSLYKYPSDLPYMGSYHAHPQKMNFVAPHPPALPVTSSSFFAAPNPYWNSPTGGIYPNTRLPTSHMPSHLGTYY
# Procedure, shortened: as §1
# ELF1 = ELF1 (Homo sapiens, UniProt P32519 1-619); details: protein: recombinant; tags: N-terminal GST; dsDNA, one strand shown
# Procedure, shortened: as §1
# EHF = biological target: T5, EHF (Homo sapiens, UniProt Q9NZC4 1-300); details: protein: recombinant; tags: N-terminal GST; dsDNA, one strand shown
# T5 sequence: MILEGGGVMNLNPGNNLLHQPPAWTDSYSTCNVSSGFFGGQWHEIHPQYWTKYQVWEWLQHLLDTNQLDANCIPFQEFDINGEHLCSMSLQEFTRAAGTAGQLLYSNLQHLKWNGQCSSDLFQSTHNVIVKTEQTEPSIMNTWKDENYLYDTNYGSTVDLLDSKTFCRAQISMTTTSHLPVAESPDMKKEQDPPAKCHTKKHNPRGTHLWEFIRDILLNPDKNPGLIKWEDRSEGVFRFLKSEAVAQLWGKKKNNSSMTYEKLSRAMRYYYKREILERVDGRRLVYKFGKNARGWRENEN
# Procedure, shortened: as §1
# SPI1 = SPI1 (Homo sapiens, UniProt P17947 1-270); details: protein: recombinant; tags: N-terminal GST; dsDNA, one strand shown
# Procedure, shortened: as §1
# SPIB = SPIB (Homo sapiens, UniProt Q01892 1-262); details: protein: recombinant; tags: N-terminal GST; dsDNA, one strand shown
# Procedure, shortened: as §1
# ELK3 = biological target: T6, ELK3 (Homo sapiens, UniProt P41970 1-407); details: protein: recombinant; tags: N-terminal GST; dsDNA, one strand shown
# T6 sequence: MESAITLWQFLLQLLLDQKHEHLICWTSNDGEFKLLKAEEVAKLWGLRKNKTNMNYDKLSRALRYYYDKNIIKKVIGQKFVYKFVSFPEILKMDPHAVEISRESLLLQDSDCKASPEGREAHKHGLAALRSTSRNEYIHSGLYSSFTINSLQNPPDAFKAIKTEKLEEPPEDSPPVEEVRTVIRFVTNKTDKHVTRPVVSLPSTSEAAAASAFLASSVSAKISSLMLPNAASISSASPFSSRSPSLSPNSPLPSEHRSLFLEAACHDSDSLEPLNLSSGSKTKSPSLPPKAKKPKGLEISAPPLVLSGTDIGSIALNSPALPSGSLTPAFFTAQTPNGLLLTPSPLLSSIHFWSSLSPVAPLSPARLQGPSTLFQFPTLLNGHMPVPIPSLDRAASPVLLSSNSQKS
# Procedure, shortened: as §1
# FEV = biological target: T7, FEV (Homo sapiens, UniProt Q99581 1-238); details: protein: recombinant; tags: N-terminal GST; dsDNA, one strand shown
# T7 sequence: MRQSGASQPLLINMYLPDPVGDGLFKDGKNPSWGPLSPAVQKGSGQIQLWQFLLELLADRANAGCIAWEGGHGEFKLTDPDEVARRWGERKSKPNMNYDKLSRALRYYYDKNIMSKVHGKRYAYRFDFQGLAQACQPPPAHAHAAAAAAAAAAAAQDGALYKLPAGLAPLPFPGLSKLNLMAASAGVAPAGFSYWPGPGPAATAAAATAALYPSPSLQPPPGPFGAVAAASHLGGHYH
# Procedure, shortened: as §1
# ETV5 = ETV5 (Homo sapiens, UniProt P41161 1-510); details: protein: recombinant; tags: N-terminal GST; dsDNA, one strand shown
# Procedure, shortened: as §1
# HSF1 = HSF1 (Homo sapiens, UniProt Q00613 1-529); details: protein: recombinant; tags: N-terminal GST; chain copies: 3; dsDNA, one strand shown
# Procedure, shortened: as §1
# SPIC = biological target: T8, SPIC (Homo sapiens, UniProt Q8N5J4 1-248); details: protein: recombinant; tags: N-terminal GST; dsDNA, one strand shown
# T8 sequence: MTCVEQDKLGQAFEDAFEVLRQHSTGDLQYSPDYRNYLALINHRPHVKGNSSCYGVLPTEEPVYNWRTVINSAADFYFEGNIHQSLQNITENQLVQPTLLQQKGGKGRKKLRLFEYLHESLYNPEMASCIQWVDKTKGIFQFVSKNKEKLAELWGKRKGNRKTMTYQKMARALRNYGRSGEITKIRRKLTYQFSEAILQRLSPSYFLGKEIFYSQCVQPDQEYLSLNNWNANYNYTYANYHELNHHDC
# Procedure, shortened: as §1
# ELF4 = ELF4 (Homo sapiens, UniProt Q99607 1-663); details: protein: recombinant; tags: N-terminal GST; dsDNA, one strand shown
# Procedure, shortened: as §1
# ELK4 = biological target: T9, ELK4 (Homo sapiens, UniProt P28324-2 1-405); details: protein: recombinant; tags: N-terminal GST; dsDNA, one strand shown
# T9 sequence: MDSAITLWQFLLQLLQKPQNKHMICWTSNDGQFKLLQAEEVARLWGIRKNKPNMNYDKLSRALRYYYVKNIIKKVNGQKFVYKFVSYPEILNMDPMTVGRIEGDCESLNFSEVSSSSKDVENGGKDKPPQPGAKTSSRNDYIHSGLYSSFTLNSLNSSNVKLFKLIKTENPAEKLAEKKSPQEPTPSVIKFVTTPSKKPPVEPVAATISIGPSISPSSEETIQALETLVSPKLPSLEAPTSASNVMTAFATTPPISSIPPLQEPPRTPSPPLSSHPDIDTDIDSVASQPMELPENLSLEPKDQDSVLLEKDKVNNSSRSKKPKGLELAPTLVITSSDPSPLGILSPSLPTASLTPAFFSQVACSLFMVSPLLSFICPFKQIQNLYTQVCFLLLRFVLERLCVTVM
# Procedure, shortened: as §1
# ETV2 = biological target: T10, ETV2 (Homo sapiens, UniProt O00321 1-342); details: protein: recombinant; tags: N-terminal GST; dsDNA, one strand shown
# T10 sequence: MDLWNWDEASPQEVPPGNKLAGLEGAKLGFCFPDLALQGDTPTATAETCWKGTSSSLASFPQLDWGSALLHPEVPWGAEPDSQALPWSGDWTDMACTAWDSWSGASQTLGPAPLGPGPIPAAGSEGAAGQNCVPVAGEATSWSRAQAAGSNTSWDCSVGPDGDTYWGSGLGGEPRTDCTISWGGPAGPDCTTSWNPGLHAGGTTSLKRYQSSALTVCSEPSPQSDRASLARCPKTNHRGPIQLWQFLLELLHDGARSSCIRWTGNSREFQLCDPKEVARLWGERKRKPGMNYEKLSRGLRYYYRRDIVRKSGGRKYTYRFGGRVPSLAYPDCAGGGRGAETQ
# Procedure, shortened: as §1
# ELF3 = biological target: T11, ELF3 (Homo sapiens, UniProt P78545 1-371); details: protein: recombinant; tags: N-terminal GST; dsDNA, one strand shown
# T11 sequence: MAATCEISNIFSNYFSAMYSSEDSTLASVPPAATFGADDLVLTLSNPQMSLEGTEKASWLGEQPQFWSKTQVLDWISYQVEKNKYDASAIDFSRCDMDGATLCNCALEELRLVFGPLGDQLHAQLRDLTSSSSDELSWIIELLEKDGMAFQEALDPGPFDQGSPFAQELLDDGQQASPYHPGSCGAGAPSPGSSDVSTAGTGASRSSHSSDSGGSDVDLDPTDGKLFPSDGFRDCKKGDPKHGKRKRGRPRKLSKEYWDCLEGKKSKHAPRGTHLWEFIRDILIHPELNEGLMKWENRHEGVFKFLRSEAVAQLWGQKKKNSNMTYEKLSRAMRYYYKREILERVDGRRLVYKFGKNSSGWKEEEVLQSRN
# Procedure, shortened: as §1
# CRX = CRX (Homo sapiens, UniProt O43186 1-299); details: protein: recombinant; tags: N-terminal GST; dsDNA, one strand shown
# Procedure, shortened: as §1
# ETV1 = ETV1 (Homo sapiens, UniProt P50549 1-477); details: protein: recombinant; tags: N-terminal GST; dsDNA, one strand shown
# Procedure, shortened: as §1
# Sequence of HSF1 (Q00613 whole entry): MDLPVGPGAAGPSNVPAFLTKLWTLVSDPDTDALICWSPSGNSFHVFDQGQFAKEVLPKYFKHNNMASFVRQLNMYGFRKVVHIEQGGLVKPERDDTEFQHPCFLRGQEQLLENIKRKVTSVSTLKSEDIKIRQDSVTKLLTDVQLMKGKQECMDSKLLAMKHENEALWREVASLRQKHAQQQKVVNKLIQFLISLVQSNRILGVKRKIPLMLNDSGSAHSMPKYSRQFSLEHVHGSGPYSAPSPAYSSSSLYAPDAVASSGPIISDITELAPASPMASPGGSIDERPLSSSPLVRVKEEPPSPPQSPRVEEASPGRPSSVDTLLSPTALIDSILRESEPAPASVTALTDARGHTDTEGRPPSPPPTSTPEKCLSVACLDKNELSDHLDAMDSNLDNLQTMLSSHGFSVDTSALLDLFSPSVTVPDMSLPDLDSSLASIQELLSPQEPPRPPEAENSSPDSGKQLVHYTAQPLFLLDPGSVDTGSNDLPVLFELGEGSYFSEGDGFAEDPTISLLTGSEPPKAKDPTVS
# Sequence of ETV1 (P50549 whole entry): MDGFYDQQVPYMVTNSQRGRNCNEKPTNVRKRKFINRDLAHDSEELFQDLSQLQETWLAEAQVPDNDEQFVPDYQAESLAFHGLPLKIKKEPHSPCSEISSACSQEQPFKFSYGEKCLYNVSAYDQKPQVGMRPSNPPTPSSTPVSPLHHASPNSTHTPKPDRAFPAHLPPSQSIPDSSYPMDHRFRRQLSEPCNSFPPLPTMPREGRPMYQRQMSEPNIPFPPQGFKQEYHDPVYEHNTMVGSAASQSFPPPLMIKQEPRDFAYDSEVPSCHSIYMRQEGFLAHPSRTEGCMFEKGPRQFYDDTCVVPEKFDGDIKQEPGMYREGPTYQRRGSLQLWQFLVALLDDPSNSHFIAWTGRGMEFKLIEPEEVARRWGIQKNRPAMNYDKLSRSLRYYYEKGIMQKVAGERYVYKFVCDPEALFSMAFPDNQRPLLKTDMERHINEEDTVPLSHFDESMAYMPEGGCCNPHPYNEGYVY
# Sequence of ELF4 (Q99607 whole entry): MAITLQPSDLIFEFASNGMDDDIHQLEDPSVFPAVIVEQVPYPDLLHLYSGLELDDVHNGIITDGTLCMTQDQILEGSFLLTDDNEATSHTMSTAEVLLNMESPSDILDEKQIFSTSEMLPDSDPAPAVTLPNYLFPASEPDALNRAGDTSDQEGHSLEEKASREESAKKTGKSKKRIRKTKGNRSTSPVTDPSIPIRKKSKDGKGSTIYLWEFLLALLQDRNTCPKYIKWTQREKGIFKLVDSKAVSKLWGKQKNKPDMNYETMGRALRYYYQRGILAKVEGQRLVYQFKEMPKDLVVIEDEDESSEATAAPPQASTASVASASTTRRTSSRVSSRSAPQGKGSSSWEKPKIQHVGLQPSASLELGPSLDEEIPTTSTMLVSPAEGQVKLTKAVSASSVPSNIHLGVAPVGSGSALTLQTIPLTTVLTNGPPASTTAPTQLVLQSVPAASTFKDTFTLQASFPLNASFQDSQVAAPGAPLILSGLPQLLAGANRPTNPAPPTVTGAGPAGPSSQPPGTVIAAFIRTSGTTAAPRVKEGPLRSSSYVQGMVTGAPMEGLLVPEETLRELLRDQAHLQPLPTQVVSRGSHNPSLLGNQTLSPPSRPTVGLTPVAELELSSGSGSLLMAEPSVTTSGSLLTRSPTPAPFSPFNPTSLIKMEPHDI
# Sequence of ETV5 (P41161 whole entry): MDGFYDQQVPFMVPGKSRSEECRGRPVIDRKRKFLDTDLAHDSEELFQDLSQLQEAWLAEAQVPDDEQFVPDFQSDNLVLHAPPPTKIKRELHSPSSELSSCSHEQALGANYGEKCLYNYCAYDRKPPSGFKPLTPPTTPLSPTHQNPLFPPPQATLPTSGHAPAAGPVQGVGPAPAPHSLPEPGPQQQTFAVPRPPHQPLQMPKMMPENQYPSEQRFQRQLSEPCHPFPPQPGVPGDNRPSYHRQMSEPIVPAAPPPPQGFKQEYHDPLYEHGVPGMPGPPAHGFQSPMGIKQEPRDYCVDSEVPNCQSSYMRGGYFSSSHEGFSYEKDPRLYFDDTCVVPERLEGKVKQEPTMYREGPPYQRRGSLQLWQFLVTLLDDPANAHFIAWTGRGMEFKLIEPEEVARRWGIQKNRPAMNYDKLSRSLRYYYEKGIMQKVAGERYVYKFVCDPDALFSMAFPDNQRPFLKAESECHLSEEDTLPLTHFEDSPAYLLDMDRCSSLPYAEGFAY
# Sequence of SPIB (Q01892 whole entry): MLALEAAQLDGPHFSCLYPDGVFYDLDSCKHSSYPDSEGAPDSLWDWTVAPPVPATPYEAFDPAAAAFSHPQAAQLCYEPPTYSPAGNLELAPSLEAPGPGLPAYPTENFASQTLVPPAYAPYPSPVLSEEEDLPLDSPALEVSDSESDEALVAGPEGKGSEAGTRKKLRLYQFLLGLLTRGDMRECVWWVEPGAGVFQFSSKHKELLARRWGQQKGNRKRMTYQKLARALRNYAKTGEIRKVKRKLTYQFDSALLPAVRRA
# Sequence of ELF1 (P32519 whole entry): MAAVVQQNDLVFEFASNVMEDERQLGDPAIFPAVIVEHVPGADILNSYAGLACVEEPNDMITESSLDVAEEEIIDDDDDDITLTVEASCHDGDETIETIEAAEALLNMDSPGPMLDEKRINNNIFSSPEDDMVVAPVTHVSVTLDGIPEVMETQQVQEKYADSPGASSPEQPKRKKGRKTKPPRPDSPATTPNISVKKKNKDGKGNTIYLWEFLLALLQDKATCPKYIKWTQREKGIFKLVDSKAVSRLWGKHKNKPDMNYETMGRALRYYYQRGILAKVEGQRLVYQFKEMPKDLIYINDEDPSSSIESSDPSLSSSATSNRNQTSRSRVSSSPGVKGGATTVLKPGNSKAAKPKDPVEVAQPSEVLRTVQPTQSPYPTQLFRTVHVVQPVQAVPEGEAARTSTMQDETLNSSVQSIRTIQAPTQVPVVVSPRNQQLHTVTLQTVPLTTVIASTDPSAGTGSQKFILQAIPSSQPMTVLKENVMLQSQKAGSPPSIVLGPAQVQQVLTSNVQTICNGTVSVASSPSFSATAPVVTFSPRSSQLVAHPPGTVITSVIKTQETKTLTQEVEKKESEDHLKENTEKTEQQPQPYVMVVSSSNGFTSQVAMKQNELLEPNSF
# Sequence of CRX (O43186 whole entry): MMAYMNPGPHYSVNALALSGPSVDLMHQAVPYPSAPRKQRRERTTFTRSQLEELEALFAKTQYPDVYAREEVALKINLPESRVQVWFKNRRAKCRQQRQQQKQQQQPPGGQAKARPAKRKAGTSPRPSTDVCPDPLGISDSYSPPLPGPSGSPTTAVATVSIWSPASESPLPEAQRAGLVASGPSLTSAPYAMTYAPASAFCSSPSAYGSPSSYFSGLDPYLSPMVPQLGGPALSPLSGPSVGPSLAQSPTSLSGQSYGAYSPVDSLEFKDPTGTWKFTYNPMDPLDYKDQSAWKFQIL
sequence,measurement,setting,value
CTCGCG,binding signal,FLI1,"1.47 fold enrichment (6-mer frequency, TF over GST control)"
same,binding signal,ELK1,"1.35 fold enrichment (6-mer frequency, TF over GST control)"
same,binding signal,GABPA,"1.55 fold enrichment (6-mer frequency, TF over GST control)"
same,binding signal,ERG,"1.42 fold enrichment (6-mer frequency, TF over GST control)"
same,binding signal,ELF1,"1.41 fold enrichment (6-mer frequency, TF over GST control)"
same,binding signal,EHF,"1.32 fold enrichment (6-mer frequency, TF over GST control)"
same,binding signal,SPI1,"1.39 fold enrichment (6-mer frequency, TF over GST control)"
same,binding signal,SPIB,"1.45 fold enrichment (6-mer frequency, TF over GST control)"
same,binding signal,ELK3,"1.34 fold enrichment (6-mer frequency, TF over GST control)"
same,binding signal,FEV,"1.35 fold enrichment (6-mer frequency, TF over GST control)"
same,binding signal,ETV5,"1.48 fold enrichment (6-mer frequency, TF over GST control)"
same,binding signal,HSF1,"1.55 fold enrichment (6-mer frequency, TF over GST control)"
same,binding signal,SPIC,"1.3 fold enrichment (6-mer frequency, TF over GST control)"
same,binding signal,ELF4,"1.48 fold enrichment (6-mer frequency, TF over GST control)"
same,binding signal,ELK4,"1.59 fold enrichment (6-mer frequency, TF over GST control)"
same,binding signal,ETV2,"1.39 fold enrichment (6-mer frequency, TF over GST control)"
same,binding signal,ELF3,"1.53 fold enrichment (6-mer frequency, TF over GST control)"
same,binding signal,CRX,"1.3 fold enrichment (6-mer frequency, TF over GST control)"
same,binding signal,ETV1,"1.47 fold enrichment (6-mer frequency, TF over GST control)"
